Compound activity as filed in PubChem BioAssay.
Cruzain inh Det: blocks cruzain activity in presence of Triton detergent; AID 1478; hit rate 0.43% among 200,000; P25779; purified cruzain, Z-FR-AMC fluorescence, 0.01% Triton; Potency, µM, for the others: max response, negative = inhibition, hits mostly inhibitors;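 further: plate controls were neutral wells for no effect and buffer without enzyme for full effect; nearly all actives have a fitted effect of over 40% in size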
Target sequence (P25779 123-467 limits assumed): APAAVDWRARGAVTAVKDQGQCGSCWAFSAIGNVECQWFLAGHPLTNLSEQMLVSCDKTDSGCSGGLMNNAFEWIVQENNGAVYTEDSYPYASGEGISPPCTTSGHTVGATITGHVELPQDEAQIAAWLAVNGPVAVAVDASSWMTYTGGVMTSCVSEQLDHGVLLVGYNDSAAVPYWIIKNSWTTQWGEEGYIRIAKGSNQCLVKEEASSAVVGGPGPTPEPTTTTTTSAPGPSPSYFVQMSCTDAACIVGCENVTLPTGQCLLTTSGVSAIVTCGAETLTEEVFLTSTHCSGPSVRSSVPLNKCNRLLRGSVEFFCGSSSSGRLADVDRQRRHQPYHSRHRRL
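15 min RT preincubation of 1.5 nM cruzain with compound, then 2 uM Z-FR-AMC added; kinetic AMC fluorescence, 60 s delta. Triton X-100 0.01%, pH 5.5.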
Cruzain noTriton: blocks cruzain activity in detergent-free assay. hit rate 2.3% among 200,000. P25779. Potency, µM, inactives show max response, negative = inhibition, hits mostly inhibitors. purified cruzain, Z-FR-AMC fluorescence, no detergent;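 further: plate controls were enzyme without inhibitor for no effect and buffer without enzyme for full effect; nearly all actives have a fitted effect of over 40% in size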
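Purified cruzain at 1.5 nM, pre-incubated 15 min with compound at room temperature in 100 mM sodium acetate pH 5.5, 5 mM DTT, 0.00005% Triton X-100. Reaction started with 2 uM Z-FR-AMC; AMC fluorescence increase over 60 s gives rate.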
The depositor's hits bear a star. An excerpt weighted towards active compounds, which were near 2.6% of everything screened. The call rests on the fitted dose curve; in most records, active means well fitted curve in the direction sought with a large enough effect; inconclusive means small, poorly fitted or top-dose-only effect, or another doubt; inactive means no such curve, though single readings can be large; an effect the other way counts as inactive or inconclusive. Potency means the concentration at half of the fitted maximal effect.

`Cc1ccc(N2C(=O)CC(Sc3nc(-c4ccccc4)c4cc(Cl)ccc4n3)C2=O)c(C)c1` (stereo not drawn) gave Cruzain inh Det -8% and Cruzain noTriton 16µM*.
Screening Cn1cccc1/C=N/NC(=O)c1cc(-c2cccs2)nc2ccccc12 returned Cruzain inh Det -9% and Cruzain noTriton -20%.
Screening Cc1ccc(N(CC(O)Cn2c3ccccc3c3ccccc32)S(=O)(=O)c2ccc(F)cc2)cc1 (stereo not drawn) returned Cruzain inh Det 11% and Cruzain noTriton 8%.
For CCc1cc(=O)oc2cc(C)c3c(-c4ccc(F)cc4)coc3c12 the results were Cruzain inh Det 0% and Cruzain noTriton -6%.
For COc1ccc(-c2csc(NC(=O)c3cc(-c4cccs4)nc4ccccc34)n2)c(OC)c1 the results were Cruzain inh Det 2% and Cruzain noTriton 5µM*.
For CC(C)c1ccc(Nc2cc(C(=O)NCc3cccs3)c3ccccc3n2)cc1 the results were Cruzain inh Det -3% and Cruzain noTriton 10µM*.
Screening Cc1ccc(NC(=O)Cn2nnc(-c3nc(-c4ccc(Cl)cc4)no3)c2N)cc1C returned Cruzain inh Det -9% and Cruzain noTriton -15%.
Nc1nc2c(ncn2[C@@H]2O[C@H](CO)[C@@H](O)[C@@H]2O)c(=[SH+])[nH]1.O=[N+]([O-])c1ccc(O)[c]([Hg])c1 was read as Cruzain inh Det 0% and Cruzain noTriton -2%.
For COc1ccc(Cn2c(O)c(C=Nc3ccc(C)cc3)c3ccccc3c2=O)cc1 the results were Cruzain inh Det 0% and Cruzain noTriton 13µM*.
Screening COc1ccc(NC(=O)C(C)n2nnc3sc(-c4ccccc4)cc3c2=O)cc1Cl (stereo not drawn) returned Cruzain inh Det -12% and Cruzain noTriton 25µM*.
Nc1ccc(N=Nc2ccc(-c3ccc(O)cc3)cc2)c2ccc(S(=O)(=O)O)cc12 was read as Cruzain inh Det -14% and Cruzain noTriton 10%.
Screening COc1ccc(C)cc1NS(=O)(=O)c1ccc2oc(=O)c3ncn(C)c3c2c1 returned Cruzain inh Det -2% and Cruzain noTriton -13%.
Screening CC(=O)c1cccc(NC(=O)c2cc(-c3ccc(C)cc3)on2)c1 returned Cruzain inh Det 1% and Cruzain noTriton 25µM*.
For Clc1ccc2[nH]c3c(NCCN4CCOCC4)ncnc3c2c1 the results were Cruzain inh Det 14µM* and Cruzain noTriton 16µM*.
For Cc1nc(C(=O)Nc2cc(Cl)ccc2Cl)nn1-c1cc(OC(C)C)c(Cl)cc1Cl the results were Cruzain inh Det 4% and Cruzain noTriton 25µM*.
Screening O=C(Nc1ccc2oc(-c3ccc4ccccc4c3)nc2c1)c1ccc2c(c1)OCCO2 returned Cruzain inh Det -3% and Cruzain noTriton 10µM*.
`O=C(CSc1oc(-c2ccccc2)nc1S(=O)(=O)c1ccccc1)c1ccccc1` gave Cruzain inh Det -4% and Cruzain noTriton inconclusive.
For COC(=O)c1cc2oc3ccccc3c2n1Cc1cccc(C)c1 the results were Cruzain inh Det -30% and Cruzain noTriton inconclusive.
CN1c2cccc3cccc(c23)N(C)C1c1cccs1 was read as Cruzain inh Det -1% and Cruzain noTriton -5%.
Screening O=C(Nc1c(C(=O)N2CCN(c3ccccc3)CC2)oc2ccccc12)c1ccccc1F returned Cruzain inh Det -3% and Cruzain noTriton -14%.
`COc1ccc(Cn2c(O)c(C=Nc3ccccc3)c3ccccc3c2=O)cc1` gave Cruzain inh Det -5% and Cruzain noTriton inconclusive.
`Cc1cccc(NC(=O)C2CCCC2)c1` gave Cruzain inh Det -1% and Cruzain noTriton 9%.
C/C(CCN1CCc2nc(-c3ccccc3)c(-c3ccccc3)cc2C1)=N\O[C@@H](C)c1cc(-c2c(C)cc(C)cc2C)no1 was read as Cruzain inh Det -2% and Cruzain noTriton 20µM*.
`Cc1ccc(CNc2ccc(-c3nc(-c4ccccn4)no3)cc2[N+](=O)[O-])cc1` gave Cruzain inh Det -3% and Cruzain noTriton inconclusive.
`O=C(Oc1oc(-c2ccco2)nc1C=Nc1ccccc1)c1ccco1` gave Cruzain inh Det 14µM* and Cruzain noTriton 16µM*.
For CC(=O)c1nnn(-c2nc(N)nc(N(c3ccccc3)c3ccccc3)n2)c1C the results were Cruzain inh Det -5% and Cruzain noTriton inconclusive.
CCN(C(=O)CSc1nc2cc(C(=O)OC)ccc2c(=O)n1Cc1ccco1)c1cccc(C)c1 was read as Cruzain inh Det -1% and Cruzain noTriton 1%.
Screening Cc1cc(C=O)c(C)n1-c1sc2c(c1C(=O)O)CCCC2 returned Cruzain inh Det -3% and Cruzain noTriton -2%.
`COc1ccc2[nH]cc(CCNc3cc(-c4cccc(C#N)c4)ncn3)c2c1` gave Cruzain inh Det -12% and Cruzain noTriton -17%.
For COc1ccc(CNCc2c(C(=O)O)n(Cc3ccc(F)cc3)c3cc(C)ccc23)cc1OC the results were Cruzain inh Det -3% and Cruzain noTriton inconclusive.
Cc1ccnc(SCC(=O)Nc2oc(-c3ccccc3)c(-c3ccccc3)c2C#N)n1 was read as Cruzain inh Det -1% and Cruzain noTriton inconclusive.
`Cc1ccc(-n2c(C)cc(/C=N/Nc3ccc([N+](=O)[O-])cn3)c2C)cc1` gave Cruzain inh Det -6% and Cruzain noTriton 7.9µM*.
Screening CCOc1ccc(NC(=O)CSC2=Nc3ccccc3C3=NC(CC(=O)NCc4ccc5c(c4)OCO5)C(=O)N23)cc1 (stereo not drawn) returned Cruzain inh Det -9% and Cruzain noTriton 13%.
Screening Cc1onc(-c2ccccc2)c1C(=O)NC(=S)Nc1sc2c(c1C#N)CCCC2 returned Cruzain inh Det -8% and Cruzain noTriton 13µM*.
CCOC(=O)c1sc(NC(=O)C(CC)OC(=O)C(CC(C)C)NC(=O)c2ccccc2)nc1C (stereo not drawn) was read as Cruzain inh Det 10µM* and Cruzain noTriton -7%.
Screening CC(=O)N1c2ccccc2CC1C(=O)N1CCN(c2ccccc2)CC1 (stereo not drawn) returned Cruzain inh Det 0% and Cruzain noTriton 9%.
`CN(C)CCCN=C(N)N` gave Cruzain inh Det 0% and Cruzain noTriton 2%.
Screening CN1/C(=C\C=N\NC(=O)c2ccc(O)cc2)C(C)(C)c2ccccc21 returned Cruzain inh Det inconclusive and Cruzain noTriton 20µM*.
`O=C(N/N=C\c1ccc(F)cc1)c1cc(OCC(F)(F)F)ccc1OCC(F)(F)F` gave Cruzain inh Det -3% and Cruzain noTriton 12%.
Screening Cc1ccc2nc(/C(C#N)=C\c3ccc([N+](=O)[O-])o3)[nH]c2c1 returned Cruzain inh Det -7% and Cruzain noTriton inconclusive.
`CCN1C(=O)CC(C(=O)Nc2ccc(OC)cc2)SC1=Nc1ccc(C)c(C)c1` (stereo not drawn) gave Cruzain inh Det -3% and Cruzain noTriton 9%.
For Cc1ccc(NC(=O)CCn2nc(C)c(S(=O)(=O)N3CCCCC3)c2C)cc1Cl the results were Cruzain inh Det -8% and Cruzain noTriton inconclusive.
Cc1ccc(-n2nc3cc(C)c(NC(=S)NC(=O)/C=C/c4ccco4)cc3n2)cc1 was read as Cruzain inh Det -5% and Cruzain noTriton inconclusive.
`O=S(=O)(c1cccc(-c2nc3ccccc3s2)c1)N1CCCC1` gave Cruzain inh Det -7% and Cruzain noTriton 6%.
